Inconclusive results are not listed. Values without a mark were called inactive. The call rests on the fitted dose curve; in most records, active means well fitted inhibition curve with a large enough effect; inconclusive means small, poorly fitted or top-dose-only effect; inactive means no such curve, though single readings can be large or run the other way.

This experiment deals with Retinaldehyde dehydrogenase 3 (Homo sapiens) (UniProt P47895). In words: qHTS for Inhibitors of the Aldehyde Dehydrogenase Family (ALDH1A3) Primary screen (AID 2061315).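 Further: plate controls were DMSO vehicle for no effect and reference inhibitor for full effect.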 The note with it: ALDH inhibition qHTS; series mostly up to 56 µM; activity change, negative = inhibition: at the top concentration.
In the case of `CC12CCC3C1C(c1c(cc(O)c(C(=O)c4ccccc4)c1O)O2)C3(C)C` (stereo not given), the “activity change, negative = inhibition” value was 11.9%.

For the compound `O=C(NC1CCCc2c1cnn2-c1ccc(F)cc1F)c1cnon1` (stereo not given), the “activity change, negative = inhibition” value is 0.594%.

Take `Cc1c(C(=O)O)[nH]c2c1C(=O)CCC2`: the “activity change, negative = inhibition” value was -15.3%.

Regarding `O=S1(=O)N=C(Oc2ccc(-c3ccccc3)cc2)c2ccccc21`, the “activity change, negative = inhibition” value is -4.69%.

Turning to `CC(=O)Nn1c(C)nc2sc3c(c2c1=O)CCNC3`, the “activity change, negative = inhibition” value is 0.642%.

In the case of `CCC1(CC)CCN(C(=O)CC(c2ccc3c(c2)OCO3)c2c(O)cc(OC)cc2OC)C1` (stereo not given), the “activity change, negative = inhibition” value is -10.1%.

Regarding `CC(C)(C)c1ccc(-c2nc(SCCCOc3ccccc3)n3[nH]c(=O)cc3n2)cc1`, the “activity change, negative = inhibition” value was 32.3%.

`CC(=O)c1ccc(N2CCN(S(=O)(=O)c3ccc4c(c3)OCC(=O)N4)CC2)cc1`: the “activity change, negative = inhibition” value was -2.48%.

Consider `CC(C)(C)NS(=O)(=O)c1cccc(-c2nnc(SCc3ccc(C(=O)O)cc3)n2-c2ccccc2)c1`, for which the “activity change, negative = inhibition” value was 1.79%.

In the case of `Cc1ccccc1C(=O)N1CCc2cc(-c3nc(NC(=O)c4ccc5c(c4)OCO5)sc3C)ccc21`, the “activity change, negative = inhibition” value is 2.53%.

Take `O=S(=O)(NCC1CN(S(=O)(=O)c2c(F)cccc2F)C1)c1ccc2c(c1)OCCO2`: the “activity change, negative = inhibition” value was -5.67%.

Turning to `CC1=C[C@@H]2[C@H]3[C@@H]4O[C@@](C)(CC[C@H]4O)[C@H]3CC(=O)[C@]23C(=O)N[C@@H](CC(C)C)[C@@H]3[C@@H]1C`, the “activity change, negative = inhibition” value is 12.1%.

On to `Cc1ccc(NC(=O)CSc2nnc(-c3cccc([S+](=O)([O-])N4CCCC4)c3)n2-c2ccccc2)cc1`, for which the “activity change, negative = inhibition” value was 14.1%.

`CC(=O)Nc1sc2c(c1-c1cccc3c1sc1ccccc13)CCNC2`: the “activity change, negative = inhibition” value is -3.57%.

Regarding `CN(CCC1CCCO1)c1ncnc2ccc(-c3ccc4c(c3)OCO4)cc12` (stereo not given), the “activity change, negative = inhibition” value is 0.818%.
